Screening data: PubChem, NMMLSC
RGS8-Gao = modulates binding of RGS8 to human Galphao | P09471 | multiplexed bead flow cytometry; actives lie on both sides | response (percent of control binding), % at 10 µM | 220,000 tested, 0.34% active | AID 1423; in the data active = response below about 60% or above about 140%; inactive = in between;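 note: Galphao activated as the GDP aluminium fluoride complex binding bead-coupled RGS8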
RGS16-Gao = modulates binding between human RGS16 and Galphao; AID 1441; 220,000 tested, 0.38% active; binding response (% of control), % at 10 µM; bead-based flow cytometry RGS16-Galphao binding, fluorescence; actives lie on both sides; O15492+P09471; call rule not given here;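 note: Galphao activated by GDP with aluminum fluoride before binding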
Target sequence (O15492 whole entry, looked up): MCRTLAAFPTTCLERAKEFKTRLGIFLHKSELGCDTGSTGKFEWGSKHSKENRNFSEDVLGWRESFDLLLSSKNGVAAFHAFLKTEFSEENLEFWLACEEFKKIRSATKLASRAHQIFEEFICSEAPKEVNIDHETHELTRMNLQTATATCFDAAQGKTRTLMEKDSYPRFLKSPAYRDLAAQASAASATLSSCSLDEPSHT
Target sequence (P09471 whole entry, looked up): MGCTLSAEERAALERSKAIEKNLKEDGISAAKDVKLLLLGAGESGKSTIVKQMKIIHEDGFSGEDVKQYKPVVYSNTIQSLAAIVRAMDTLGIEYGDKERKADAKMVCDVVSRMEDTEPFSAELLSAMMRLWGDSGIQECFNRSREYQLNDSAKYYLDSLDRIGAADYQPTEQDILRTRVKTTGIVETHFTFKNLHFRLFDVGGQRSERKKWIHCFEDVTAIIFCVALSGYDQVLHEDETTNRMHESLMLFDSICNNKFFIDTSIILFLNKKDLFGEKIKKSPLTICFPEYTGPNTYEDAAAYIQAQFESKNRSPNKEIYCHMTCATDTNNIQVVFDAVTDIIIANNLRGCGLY
RGS4-Gao reg = modulates binding of RGS4 to human Galphao; 220,000 tested, 0.33% active; P09471; Multiplexed bead flow cytometry; actives lie on both sides; binding response (% of control), % at 10 µM; in the data active = binding response below about 49% or above about 150%; inactive = in between;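 note: fluorescent Galphao activated with aluminum fluoride binding bead-coupled RGS4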
GSH bead fluor = GSH bead compound fluorescence profile. GSH beads flow cytometry, compound fluorescence 488/530 nm; active compounds read high. fluorescence (KMESF) at 10 µM. 190,000 tested, 0.25% active; in the data active = fluorescence above about 89;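 note: glutathione beads carrying GST-tagged Bcl family fusion proteins plus one bare bead set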
Avidin bead fluor = compound fluoresces at 488/530 nm on avidin beads; compound fluorescence 488/530 nm, flow cytometry; active compounds read high; fluorescence (KMESF) at 10 µM; 220,000 tested, 0.38% active; AID 1775; in the data active = fluorescence above about 47
RGS7-Gao = regulators of human RGS7-Galphao interaction | binding response (% of control), % at 10 µM | AID 1439 | 220,000 tested, 0.35% active | Multiplexed bead flow cytometry, RGS7-Galphao binding; actives lie on both sides | P09471; in the data active = binding response below about 49% or above about 150%; inconclusive = no clear call, values can overlap the other calls; inactive = in between;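 note: fluorescent Galphao held in activated GDP-AlF4 state binding bead-coupled RGS7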
Of the large screens only hits and unclear results are named; the others gave an inactive call. Shown are actives, neighbours in structure and some others; about 1.2% of the full set was active somewhere.

C=C(C)C(=O)Nc1ccc2c(c1)OCCOCCOCCO2	RGS7-Gao inconclusive (no result: GSH bead fluor)
CN1CCN(NC(=O)c2ccc(Br)s2)CC1	RGS7-Gao inconclusive (no result: GSH bead fluor)
Cc1onc(-c2ccccc2Cl)c1C(=O)Nc1ccc(Cl)cn1	RGS7-Gao inconclusive (no result: GSH bead fluor)
O=C(O)CCNc1cc2ccccc2cc1C(=O)O	GSH bead fluor 255
COC(=O)c1cc(NC(=O)c2cccc(Cl)c2)c(=O)oc1/C=C/Nc1cc(C)cc(C)c1	GSH bead fluor 173
Cc1ccc(-n2nnnc2SCC(=O)c2cc(C)n(CC3CCCO3)c2C)cc1 (stereo unspecified)	none
Cc1[nH]c2ccccc2c1CCNC(=O)c1c(N)no[n+]1[O-]	none
COC(=O)c1sc2ccccc2c1C(=O)OC	Avidin bead fluor 61
O=C(Cn1[nH]c(=O)c2ccccc2c1=O)Nc1ccc2c(c1)CCC2	GSH bead fluor 270
CC[n+]1c(/C=C/Nc2ccccc2)sc2ccccc21	none
NC(=O)c1ccc(N=Nc2c(-c3ccccc3)[nH]n(-c3ccccc3)c2=O)cc1	Avidin bead fluor 63, RGS7-Gao inconclusive
N#C/C(=C\c1ccc(N2CCCCC2)o1)C(=O)Nc1cccc(Br)c1	Avidin bead fluor 60
Cc1ccc(-n2c(SCC(=O)Nc3nccs3)nc3c(c2=O)SCC3)cc1	none
CCCOC(=O)c1ccc(NC(=O)C2C3C=CC(O3)C2C(=O)O)cc1 (stereo unspecified)	GSH bead fluor 244
CCOc1ccccc1OCCCC(=O)N1CCN(S(=O)(=O)c2ccc(C)cc2)CC1	GSH bead fluor 256
CCOc1ccccc1NC(=O)N1CCC(c2nc3ccccc3[nH]2)CC1	GSH bead fluor 259
COC(=O)c1nn(-c2ccccc2)c(Sc2ccc(Br)cc2)c1/C=N/O	none
CCC(Oc1ccccc1)C(=O)N(Cc1ccccc1)c1ccccn1 (stereo unspecified)	none
Cc1ccc2[nH]c(-c3ccccc3)cc(=O)c2c1	none
CCOC(=O)N1CCC(NC(=O)c2ccc(CNS(=O)(=O)c3ccc(F)cc3)cc2)CC1	Avidin bead fluor 61
O=S(=O)(Nc1cccc2c1ccc1cccn12)c1cccs1	none
CC(C)CNc1cc(Cl)c(S(=O)(=O)NCC(C)C)cc1C(=O)O	Avidin bead fluor 85
CCn1c(SCC(=O)N2CC(=O)Nc3ccccc32)nnc1-c1ccoc1C	GSH bead fluor 260
CC1(C)Oc2ccc3ccc(=O)oc3c2-c2cnoc21	Avidin bead fluor 56
O=CN1CCN(c2ncnc3c2nnn3Cc2c(F)cccc2Cl)CC1	none
Cc1cccc(N2C(=O)CS/C2=N\NC(=O)c2ccc(Br)cc2)c1C	none
N#Cc1ccc(Cl)cc1NC(=O)COC(=O)c1ccc2c(c1)OCCO2	Avidin bead fluor 66
O=C(CCc1nc2ccccc2c(=O)[nH]1)NC1CCN(Cc2ccccc2)CC1	GSH bead fluor 256
CC(C)[C@H](NC(=O)c1ccccc1)C(=O)OCC(=O)NCCC1=CCCCC1	Avidin bead fluor 54
O=C(Nc1ccccc1N1CCCC1)c1cccc(Cl)c1Cl	none
COC(=O)c1[nH]c2ccccc2c1NC(=O)CN1CCCCCC1	none
CCCc1c(C(=O)Nc2cc(C)on2)cnn1-c1ccccc1	RGS7-Gao inconclusive (no result: GSH bead fluor)
CSc1nncc(/C(C)=N/O)n1	none
Cn1nnc(NC(=O)CSc2ccc(Cl)cc2)n1	Avidin bead fluor 48
CC(NC(=O)C(C)(C)C)C(c1cccs1)N1CCOCC1 (stereo unspecified)	RGS7-Gao inconclusive (no result: GSH bead fluor)
O=S(=O)(N/N=C\c1cccnc1)c1ccccc1	GSH bead fluor 352
Cc1onc(-c2c(Cl)cccc2Cl)c1C(=O)c1ccccc1	RGS7-Gao inconclusive (no result: GSH bead fluor)
Cc1cccc(NC(=S)N2CCC(c3nc4ccccc4o3)CC2)c1C	RGS8-Gao 55, RGS4-Gao reg 48, RGS7-Gao 42
Cc1ccc(C(=O)O)cc1NC(=O)c1cccs1	GSH bead fluor 95
C=C1C(C(=O)Nc2ccc(F)cc2)C1C(=O)Nc1ccc(F)cc1 (stereo unspecified)	none
CCc1cc2c(SCC(=O)NC(=O)c3cccn3C)ncnc2s1	none
